Rv3671c inh: inhibitors of M. tuberculosis serine protease Rv3671c; P9WHR9; inhibition, % at 5.96 µM; actives 0.048% (n = 320,000); AID 2606; in the data active = inhibition above about 38%;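 note: extracellular domain of Rv3671c used as enzyme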
Mtb UGM inh: blocks M. tuberculosis UGM enzyme. P9WIQ1. purified UGM, fluorescence polarization probe displacement. inhibition, % at 10 µM. actives 0.06% (n = 320,000). AID 504406; in the data active = inhibition above about 10%, passing the limit was not always enough
Target sequence (P9WIQ1 whole entry, looked up): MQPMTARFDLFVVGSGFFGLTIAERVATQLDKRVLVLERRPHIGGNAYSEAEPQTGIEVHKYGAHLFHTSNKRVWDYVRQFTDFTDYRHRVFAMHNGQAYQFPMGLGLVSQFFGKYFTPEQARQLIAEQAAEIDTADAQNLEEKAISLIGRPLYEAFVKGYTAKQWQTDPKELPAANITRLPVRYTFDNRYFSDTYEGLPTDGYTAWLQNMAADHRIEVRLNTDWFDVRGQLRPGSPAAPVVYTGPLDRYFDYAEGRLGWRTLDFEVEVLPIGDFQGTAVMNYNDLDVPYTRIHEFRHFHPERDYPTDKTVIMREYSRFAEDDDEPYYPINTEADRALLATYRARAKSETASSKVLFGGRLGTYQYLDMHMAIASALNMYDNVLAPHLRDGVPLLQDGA
Vc quorum ag: induces V. cholerae light production without autoinducers; V. cholerae BH1578 lux reporter, luminescence, 6 h; activation, % at 18.7 µM; actives 0.16% (n = 350,000); in the data active = activation mostly above about 9.7%, no sharp cut-off
GDH-TPI inh: inhibits GDH-TPI coupling enzymes, artifact for Mtb FBA screen; inhibition, % at 4.8 µM; GDH-TPI coupled enzyme counterscreen, NADH absorbance; actives 1.2% (n = 360,000); in the data active = inhibition above about 30%
Mtb FBA inh: inhibits M. tuberculosis FBA enzyme | P9WQA3 | purified M. tuberculosis FBA, fluorescence read-out | inhibition, % at 1 µM | actives 2.3% (n = 360,000) | AID 588726; in the data active = inhibition above about 27%
RecA splice inh: blocks M. tuberculosis RecA intein splicing; inhibition, % (no concentration beside the values); actives 0.75% (n = 290,000); P9WHJ3; AID 2221; cell-free RecA intein splicing, fluorescence; in the data active = inhibition above about 30%
Large screens that a line does not name were inactive. An excerpt weighted towards active compounds, which were near 4.1% of everything screened.

O=C(CN1C(=O)S/C(=C\c2ccc(F)cc2)C1=O)NC1C=CS(=O)(=O)C1 (centres undefined)	GDH-TPI inh 33
CC(=O)Nc1ccc2c(CN3C(=O)NC(C)(c4ccc(C)cc4)C3=O)cc(=O)oc2c1 (centres undefined)	Mtb FBA inh 132
CCOC(=O)CNC(=O)N(C)[C@H]1C[C@H]2c3[nH]c4ccccc4c3CCN2C(=O)[C@H]1[C@H](C)O	none (no result: Rv3671c inh, Mtb UGM inh, Vc quorum ag, GDH-TPI inh, RecA splice inh)
CCOc1ccccc1N=c1oc2cc(O)ccc2cc1C(=O)NCC1CCCO1 (centres undefined)	Mtb FBA inh 166 (no result: RecA splice inh)
CCCNC(=O)NC(=O)c1cnccc1C(F)(F)F	none
CCc1nn(CC(=O)N2CCC(C)CC2)c(=O)c2cccn12	none
CCC(C)n1c(O)c(C=NCCc2ccccc2)c(=O)[nH]c1=S (centres undefined)	GDH-TPI inh 55
COc1ccc(C(=O)/C=C/c2ccc(OCc3ccccc3)cc2)cc1CSCC(=O)O	GDH-TPI inh 40.2 (no result: Rv3671c inh)
CCNC(=O)c1sc(=S)n(CC)c1N	GDH-TPI inh 31.8
CC(=O)Nc1ccc(NC(=O)COC(=O)CCNS(=O)(=O)c2c(Cl)cccc2Cl)cc1	none (no result: Rv3671c inh, Mtb UGM inh, RecA splice inh)
Cc1ccccc1CC1SC(N=C(N)N)=NC1=O (centres undefined)	none
CCOC(=O)COc1ccc(/C=C2\C(=O)NC(=S)N(c3ccc(OC)cc3)C2=O)cc1OC	none
Cc1ccc(S(=O)(=O)c2c(C)cc(-c3ccccc3)[nH]c2=O)cc1	Mtb FBA inh 81.1
CCC1(CC)NC(=O)N(CC(=O)OC(C)C(=O)Nc2ccc(S(N)(=O)=O)cc2)C1=O (centres undefined)	none (no result: Rv3671c inh, Mtb UGM inh, RecA splice inh)
COc1ccc(/C=C2\SC(=O)N(CC(=O)NC3C=CS(=O)(=O)C3)C2=O)cc1 (centres undefined)	GDH-TPI inh 48
COc1ccc(/C=N/NC(=O)c2cc3cc(OC)c(OC)cc3[nH]2)cc1	GDH-TPI inh 42
O=C1CSC(c2cn(-c3ccccc3)nc2-c2cc3ccccc3oc2=O)N1Cc1ccco1 (centres undefined)	GDH-TPI inh 31
CCOc1cc(C#N)ccc1OCC(=O)NNC(=O)CC1CCS(=O)(=O)C1 (centres undefined)	none (no result: Rv3671c inh, Mtb UGM inh, RecA splice inh)
O=C(/C=C/c1ccc(F)cc1)Nc1ccc(S(=O)(=O)Nc2ncccn2)cc1	GDH-TPI inh 33
CCN(CC)S(=O)(=O)c1ccc(C(=O)Nc2nnc(NC(=S)Nc3ccccc3)s2)cc1	GDH-TPI inh 41
COc1ccc([C@H]2C[C@H](O)[C@@H](n3cc(C4CC4)nn3)CN2C(=O)C2CCCCC2)cc1	none (no result: Rv3671c inh, Mtb UGM inh, RecA splice inh)
COc1ccc(-c2cc(CNC(=O)CCl)on2)cc1	RecA splice inh 37
CCC(=O)c1ccc(OCC(=O)NNC(=O)c2cc(C)oc2C)cc1	none (no result: Rv3671c inh, Mtb UGM inh, RecA splice inh)
CCn1c(SCC(=O)c2ccc(NS(=O)(=O)c3ccccc3)cc2)nnc1-c1cccs1	GDH-TPI inh 34 (no result: Vc quorum ag)
CC(=O)Nc1ccc(S(=O)(=O)NC2CC3CCC2C3)cc1 (centres undefined)	none
COC(=O)/C(=C/c1c[nH]c2ccccc12)NC(C)=O	none
CCCCC1=CC2=CC(=O)C(C)(OC(=O)c3cnc4ccccc4n3)C(=O)C2=CO1 (centres undefined)	RecA splice inh 34 (no result: Vc quorum ag, GDH-TPI inh, Mtb FBA inh)
Cc1cc(OCC(=O)N2CCC(C(=O)NCC(C)C)CC2)c2c3c(c(=O)oc2c1)CCCC3	none
CCOc1ccccc1NC(=O)c1cc(C(=O)c2cc(Br)ccc2O)coc1=N	GDH-TPI inh 31
O=C(O)c1ccc(-c2nc3ccccc3[nH]2)cc1	Mtb FBA inh active
Oc1ccc(C(=S)N2CCCCC2)cc1	none (no result: Vc quorum ag)
CC(/C=C/c1ccc2c(c1)OCO2)=N/NC(=O)c1ccncc1	GDH-TPI inh 48
O=C(Cc1n[nH]c(=O)c2ccccc12)Nc1cccc(S(=O)(=O)N2CCCCCC2)c1	none (no result: RecA splice inh)
CN(C)CCCN(C(=O)/C=C/c1cccs1)c1nc2c(F)cccc2s1	GDH-TPI inh 37 (no result: Rv3671c inh, Mtb UGM inh)
Cc1c(CC(=O)N2CCN(C(=O)C3COc4ccccc4O3)CC2)c(=O)oc2c(C)c(O)ccc12 (centres undefined)	Mtb FBA inh active
Cc1cc(C#Cc2c(-c3ccccc3)n(C)c3ccccc23)ccc1F	Mtb FBA inh 26.9
COc1ccc2sc(-c3ccc(S(C)(=O)=O)cc3)c(-c3ccc4c(c3)OCCO4)c2c1	none (no result: RecA splice inh)
CCOc1ccc(/C=N/NC(=O)c2cc3ccccc3cc2OC)cc1	none
O=C(Nc1ccccc1C(=O)N1CCCCC1)c1ccccc1C(F)(F)F	none
CCn1c(N)c(C(=O)N2CCOCC2)sc1=S	GDH-TPI inh 30.7
O=C(C[n+]1ccccc1)N/N=C/c1ccc(C(=O)O)cc1	none (no result: RecA splice inh)
COc1ccc2oc(C(=O)Nc3nc4ccccc4[nH]3)c(C)c2c1	GDH-TPI inh 44
Nc1nc2ccc(-c3nc4ccccc4o3)cc2s1	GDH-TPI inh 41, Mtb FBA inh active
O=C(COC(=O)/C=C/c1ccccc1)NCCc1ccc(F)cc1	none (no result: RecA splice inh)
S=C(NCCCc1cnc[nH]1)NCCCN(Cc1ccc(Cl)cc1)c1ccc(Br)cn1	none (no result: Rv3671c inh, Mtb UGM inh, RecA splice inh)
COc1ccc2cc(C(=O)C3CCCN(C(=O)CCc4cnn(C)c4)C3)ccc2c1 (centres undefined)	Mtb FBA inh 127
CCOc1cc(/C=C2\CCCc3c2nc2ccccc2c3C(=O)O)ccc1OC	Mtb UGM inh 44
COc1ccc2cc(/C(C)=N/NC(=O)C3CC3)ccc2c1	Mtb FBA inh active
CC1CC(=Cc2ccc(N)cc2)C(=O)O1 (centres undefined)	GDH-TPI inh 35 (no result: Rv3671c inh, Mtb UGM inh, RecA splice inh)
O=C(Nc1ccccc1)c1ccc(-c2ccccc2)s1	none
CSc1ccccc1NC(=O)COc1nsnc1N1CCOCC1	none
COc1ccc(NC(=O)CSc2ccc([N+](=O)[O-])cc2)cc1S(=O)(=O)N1CCOCC1	none (no result: Mtb UGM inh, RecA splice inh)
O=c1c(-c2ccccc2)c(O)cc(-c2ccncc2)n1-c1ccc(Cl)cc1	none
Cc1ccc2c(COC(=O)CC3Sc4ccccc4NC3=O)cc(=O)oc2c1C (centres undefined)	none
Nc1nc2ccccc2n1/N=C/c1ccc2c(c1)OCO2	GDH-TPI inh 49
CC/C(=N/NC(=O)c1ccccc1O)c1c(C)[nH]n(-c2ccccc2)c1=O	GDH-TPI inh 31
COc1ccccc1C(=O)N/N=C(\C)CC(=O)Nc1ccccn1	none
CCCCc1cc(=O)oc2cc(OC3CCCCC3=O)ccc12 (centres undefined)	none
O=[N+]([O-])c1ccc(Sc2nnnn2-c2ccccc2)nc1	RecA splice inh 58 (no result: Rv3671c inh, Mtb UGM inh, Vc quorum ag, GDH-TPI inh, Mtb FBA inh)
COc1ccc(Cl)cc1NC(=O)C(C)N1CCN(c2ccccn2)CC1 (centres undefined)	none
CCSc1nc2c(c(=O)[nH]1)C(c1ccccn1)C1=C(CC(C)(C)CC1=O)N2 (centres undefined)	Mtb FBA inh 124
CCN(CC)c1ccc(/C=N/NC(=O)C(O)c2ccccc2)cc1 (centres undefined)	none
Cc1c(O)ccc2cc(S(=O)(=O)c3ccccc3)c(=O)oc12	Mtb FBA inh active
COc1ccccc1OCC(=O)O	none
O=S(=O)(c1ccccc1)N1N=C(c2ccc(Cl)cc2)CC1c1ccco1 (centres undefined)	none (no result: Rv3671c inh, Mtb UGM inh, RecA splice inh)
CC1(C)CC(=O)C2=C(C1)Nc1[nH]n(-c3ccccc3)c(=O)c1C2c1ccc2c(c1)OCO2 (centres undefined)	RecA splice inh 69 (no result: Rv3671c inh, Mtb UGM inh)

Source: PubChem
